Screening results (PubChem)
G9a block: inhibitors of human histone lysine methyltransferase G9a; Q96KQ7; AID 504332; G9a H3K9 monomethylation, AlphaScreen, 2 h; 8.8% of 350,000 active; Potency, µM (titrated, usually from 102 µM), for the others: at the highest dose activity, negative = inhibition, usual class: inhibitors; further: potency means the concentration at half of the fitted maximal effect; on the % scale 0 is the no-effect control and ±100 the full control effect; nearly all actives have a fitted effect of over 75% in size
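Signal arises when biotinylated H3K9 peptide, once monomethylated, bridges streptavidin donor and antibody-captured acceptor beads. Enzyme at 20 nM was preincubated 15 min with test compounds; peptide 500 nM and SAM 20 uM then reacted for 2 h.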
HP1b chromo inh: blocks HP1-beta chromodomain binding to methylated histone tails; P83916; AlphaScreen HP1-beta / biotin-H3K9me3 peptide binding; Potency, µM (series often up to 114 µM), for the others: at the top dose activity change, negative = inhibition, actives largely listed as inhibitors; 0.56% of 390,000 active; further: potency means the concentration at half of the fitted maximal effect; nearly all actives have a fitted effect of over 70% in size
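AlphaScreen: HP1-beta (50 nM) preformed 30 min with biotin-H3(1-18)K9me3 peptide (50 nM) in PBS pH 7.4, 0.01% Tween-20. Compound added for 30 min at RT, then streptavidin donor/nickel chelate acceptor beads (10 ug/mL) for 30 min.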
PI5P4Ka inh: blocks human PI5P4K alpha kinase activity | P48426 | PI5P4Kalpha enzyme, ADP-Glo luminescence, 60 min; stronger effect = lower value | max response, % | 1.2% of 330,000 active; active means max response of -50% or lower; inconclusive means between -30% and -50%; inactive means -30% or higher; further: value at the top dose of about 77 µM; on the % scale 0 is the no-effect control and ±100 the full control effect
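Compounds were pin-transferred onto PI5P4Kalpha and substrate in HEPES pH 7.4 buffer with EGTA, CHAPS and 5% DMSO. ATP (5 microM final) started the reaction, which ran 60 minutes at room temperature before ADP-Glo detection.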
BAZ2B inh: BAZ2B (human) inhibition | Q9UIF8 | Potency, µM (highest dose often 114 µM), for the others: at the top dose activity change, negative = inhibition, usual class: inhibitors | AlphaScreen BAZ2B-H3K14Ac peptide displacement | 4.4% of 360,000 active; further: potency means the concentration at half of the fitted maximal effect; on the % scale 0 is the no-effect control and ±100 the full control effect; nearly all actives have a fitted effect of over 60% in size
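AlphaScreen displacement of biotin-H3(5-23)K14Ac peptide (50 nM final) from BAZ2B (50 nM final) in PBS pH 7.4, 0.01% Tween-20; complex preformed 30 min RT, then compounds (top 110 uM) 30 min RT, beads 20 min dark.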
JMJD2A Tudor inh: inhibitors of human JMJD2A Tudor domain; O75164; AlphaScreen JMJD2A-Tudor / H3K4me3 peptide binding; Potency, µM (series often up to 114 µM), for inactives: at the top dose activity change, negative = inhibition, hits mostly inhibitors; 4.4% of 390,000 active; further: potency means the concentration at half of the fitted maximal effect; on the % scale 0 is the no-effect control and ±100 the full control effect; nearly all actives have a fitted effect of over 50% in size
L3MBTL1 block: inhibitors of human L3MBTL1. Q9Y468. AlphaScreen L3MBTL1–H3K9me1 peptide binding. Potency, µM (doses to about 57.1 µM), inactives show at the highest dose activity, negative = inhibition, actives largely listed as inhibitors. 0.66% of 230,000 active; further: potency means the concentration at half of the fitted maximal effect; on the % scale 0 is the no-effect control and ±100 the full control effect; nearly all actives have a fitted effect of over 60% in size
Target sequence (Q9Y468 whole entry, looked up): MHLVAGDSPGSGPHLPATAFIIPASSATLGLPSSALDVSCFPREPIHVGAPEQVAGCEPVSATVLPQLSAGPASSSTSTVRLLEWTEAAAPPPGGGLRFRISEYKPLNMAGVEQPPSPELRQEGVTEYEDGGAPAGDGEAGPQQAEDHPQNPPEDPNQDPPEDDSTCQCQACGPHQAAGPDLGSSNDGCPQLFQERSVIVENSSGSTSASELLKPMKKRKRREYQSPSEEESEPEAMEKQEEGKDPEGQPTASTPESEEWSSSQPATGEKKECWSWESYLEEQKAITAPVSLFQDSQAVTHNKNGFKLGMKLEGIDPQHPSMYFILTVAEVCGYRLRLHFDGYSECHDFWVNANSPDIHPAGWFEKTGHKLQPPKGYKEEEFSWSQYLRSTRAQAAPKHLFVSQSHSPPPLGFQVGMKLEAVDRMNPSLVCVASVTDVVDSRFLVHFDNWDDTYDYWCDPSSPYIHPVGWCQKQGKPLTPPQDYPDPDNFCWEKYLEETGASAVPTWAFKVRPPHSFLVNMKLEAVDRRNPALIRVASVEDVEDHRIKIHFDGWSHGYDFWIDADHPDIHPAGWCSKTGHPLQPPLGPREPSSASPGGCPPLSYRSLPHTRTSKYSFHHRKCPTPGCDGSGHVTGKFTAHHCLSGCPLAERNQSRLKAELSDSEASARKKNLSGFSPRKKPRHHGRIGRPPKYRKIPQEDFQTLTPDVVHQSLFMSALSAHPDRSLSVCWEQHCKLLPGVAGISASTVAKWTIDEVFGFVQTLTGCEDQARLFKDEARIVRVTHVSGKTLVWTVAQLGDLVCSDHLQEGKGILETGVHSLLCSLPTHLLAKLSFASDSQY
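First, the protein-peptide complex forms for 30 min at room temperature (L3MBTL1 50 nM, biotinylated H3K9me1 peptide 75 nM). Next, compounds are pin-transferred and incubated 30 min. Finally, AlphaScreen beads are added and read after 30 min.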
* hit, by the source's call; u = inconclusive; x = not tested or not shown; [ ] = dose if it differs, or a comment. Most compounds without a hit are left out; they make up all but 11% or so of the library. Unless noted, the call rests on the fitted dose curve; in most records, active means well fitted inhibition curve with a large enough effect; inconclusive means small, poorly fitted or top-dose-only effect; inactive means no such curve, though single readings can be large or run the other way.

SMILES	G9a block	HP1b chromo inh	PI5P4Ka inh	BAZ2B inh	JMJD2A Tudor inh	L3MBTL1 block
CCCCN(CCCNC(=O)c1cc(Nc2ccc(OC)c(OC)c2)nc2ccccc12)Cc1ccccc1	11µM*	u	x	x	28µM*	x
O=C(NNc1ccc(Cl)cc1)c1c(F)cccc1Cl	45µM*	32%	-8	-12%	-7%	1%
Cc1nn(CC(=O)NCc2cccc(Br)c2)c(=O)c2c1sc1ccccc12	u	41%	x	-2%	-35%	x
Cc1cc(=O)n(CC(C)O)c(O)c1C#N (stereo unspecified)	10µM*	41%	0	-12%	-18%	-3%
CCCc1nn2c(=O)cc(COC(=O)c3ccccc3NC(=O)c3ccc(OCC)cc3)nc2s1	10%[12.7 µM]	5%	x	-6%	6%	x
Cn1cccc1/C=C1\CCC/C(=C\c2cccn2C)C1=O	u	22µM*	10	22µM*	56µM*	x
O=C1c2ccccc2NC(c2cc(Cl)cc(Cl)c2O)N1Cc1cccnc1 (stereo unspecified)	79µM*	35%	-3	u	-25%	x
COc1cc(NS(=O)(=O)c2ccc(C)cc2C)cc(OC)c1OC	79µM*	29%	-1	u	-6%	-5%
CCCCCOC(=O)Nc1ccc(S(=O)(=O)Nn2cnnc2)cc1	10%[59 µM]	-2%	x	-2%	89µM*	1%
O=C(NCc1ccccc1Cl)c1cc2ccccc2o1	39%[59 µM]	110%	x	74%	15%	x
O=C(NCCc1ccccc1)c1ccc(=O)oc1	9%[12.7 µM]	31%	-3	-3%	-14%	x
Cc1[nH]c2ccc(-c3n[nH]c(=S)n3C)cc2c1C	4µM*	u	x	u	4.5µM*	-8%
COc1ccccc1NS(=O)(=O)c1ccc(N/N=C/c2ccccc2OCC(=O)O)c([N+](=O)[O-])c1	20µM*	u	-2	40µM*	56µM*	x
CCN1CCN(c2ccc(S(=O)(=O)N(CC)CC)cc2[N+](=O)[O-])CC1	u	-2%	-4	-8%	-12%	-8%
CCC1(c2ccccc2)NC(=O)N(CC(=O)N(C)Cc2ccccc2)C1=O (stereo unspecified)	36%	-21%	1	1%	-18%	x
COc1ccccc1-c1cn[nH]c(=S)n1	u	u	-70*	-36%	50µM*	-11%
COc1ccccc1NC1=NCC(=O)N1Cc1ccccc1	4%[0.501 µM]	16%	6	-8%	-5%	12%
COc1cc(C(=S)N2CCC(C)CC2)ccc1O	7.9µM*	-25%	x	-26%	-23%	x
CN(Cc1ccccc1)C(=O)COC(=O)/C=C/c1ccco1	35µM*	u	u	x	u	x
O=C(Cn1cc(S(=O)(=O)N2CCCC2)c(S(=O)(=O)N2CCCC2)c1)Nc1cccc(F)c1	-12%[59 µM]	3%	x	11%[57.1 µM]	-10%	x
C=CCNC(=O)CSc1ccc(Cl)cc1	7%[12.7 µM]	47%	-7	-1%	-17%	5%
CN(C)CCCN(C(=O)c1cc2cc([N+](=O)[O-])ccc2s1)c1nc2cc3c(cc2s1)OCCO3	20µM*	-33%	-69*	u	u	-11%
C/C(=N\Nc1nncc2ccccc12)c1ccc(C(C)(C)C)cc1	-10%[2.33 µM]	0%	29	56µM*	-7%	x
CCc1ccc(-n2c(=O)c3c4c(sc3n(Cc3cc(=O)n5c(C)cccc5n3)c2=O)CCC4)cc1	8%[59 µM]	20%	x	6%	4%	x
Cc1cc(C)n2cc(CSc3nnnn3-c3ccccc3)nc2n1	-35%[59 µM]	40%	5	-31%	-10%[57.1 µM]	-3%
CC(=O)Nc1cccc(NC(=O)CSc2nc(C)c(C)c(C)c2C#N)c1	10µM*	16%	x	15%	-7%	6%[11.4 µM]
COc1cccc(C2C(C(=O)Nc3ccccc3OC)=C(C)Nc3nc4ccccc4n32)c1 (stereo unspecified)	-20%[59 µM]	39%	x	-21%	-27%	x
S=c1cnc2ccccc2[nH]1	1µM*	u	-61*	56µM*	4.5µM*	2%
